According to PubChem BioAssay (Tox21):
Results filed as inconclusive are left out. Active and inactive are the calls of the source. Calls follow the shape of the dose curve; as a rule, active = well fitted curve in the direction sought with a large enough effect in the repeat runs; inconclusive = weak or mixed curves; inactive = no such curve, though single readings can be large; an effect the other way counts as inactive or inconclusive.

Key:
[1] = A CellTox Green Cytotoxicity Assay to monitor cytotoxicity in HEK293 cells - 32 hour (AID 1224881); also: nearly all actives have a fitted effect of over 40% in size
Procedure, shortened: (§1)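 Fluorescence intensity, read at 0, 8, 16, 24, 32 and 40 h of compound treatment, reflected dye binding to DNA of dead HEK293 cells; compounds (23 nL, DMSO) were added 5 h after plating cells with reagent.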

[2] = A CellTox Green Cytotoxicity Assay to monitor cytotoxicity in HepG2 cells - 0 hour (AID 1224882); also: nearly all actives have a fitted effect of over 35% in size
Procedure, shortened: (§2)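 Using 1536-well format, dye-containing HepG2 suspension was seeded, allowed 5 h at 37 C/5% CO2, dosed by pintool with compounds, positive and negative controls, and imaged for fluorescence across 40 h.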

[3] = A CellTox Green Cytotoxicity Assay to monitor cytotoxicity in HepG2 cells - 32 hour (AID 1224883); also: nearly all actives have a fitted effect of over 50% in size
Procedure, shortened: as §2

[4] = A CellTox Green Cytotoxicity Assay to monitor cytotoxicity in HEK293 cells - 8 hour (AID 1224884); also: nearly all actives have a fitted effect of over 35% in size
Procedure, shortened: as §1

[5] = qHTS RealTime-Glo MT Cell Viability Assay in HepG2 cells - 16 hour (AID 1224885); also: nearly all actives have a fitted effect of over 50% in size
Procedure, shortened: (§3)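 Cell number in HepG2 cultures estimated from NanoLuc luminescence generated by metabolic reduction of a prosubstrate by living cells. The homogeneous, nonlytic format allowed repeated reads at 0, 8, 16, 24, 32 and 40 h of compound exposure.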

[6] = qHTS RealTime-Glo MT Cell Viability Assay in HEK293 cells - 24 hour (AID 1224886); also: top concentration of the series differs between compounds; nearly all actives have a fitted effect of over 50% in size
Procedure, shortened: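 Homogeneous bioluminescent viability format in HEK293 cells (600 cells/well). Following 5 h at 37 C/5% CO2, 23 nL compound was pintooled; the signal was measured repeatedly during 40 h incubation.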

[7] = qHTS RealTime-Glo MT Cell Viability Assay in HEK293 cells - 8 hour (AID 1224887); also: top concentration of the series differs between compounds; nearly all actives have a fitted effect of over 50% in size
Procedure, shortened: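 Viable HEK293 cells reduce a cell-permeant prosubstrate; the product diffuses out and is consumed by NanoLuc in the medium to give light. Compounds went in after a 5 h incubation and plates were read over the treatment course.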

[8] = A CellTox Green Cytotoxicity Assay to monitor cytotoxicity in HEK293 cells - 16 hour (AID 1224888); also: nearly all actives have a fitted effect of over 35% in size
Procedure, shortened: as §1

[9] = qHTS RealTime-Glo MT Cell Viability Assay in HepG2 cells - 0 hour (AID 1224889); also: nearly all actives have a fitted effect of over 50% in size
Procedure, shortened: as §3

[10] = A CellTox Green Cytotoxicity Assay to monitor cytotoxicity in HepG2 cells - 8 hour (AID 1224890); also: nearly all actives have a fitted effect of over 45% in size
Procedure, shortened: as §2

Measured: Potency

COC(=O)c1ccc(CBr)cc1
inactive: all assays above

CCC(C)(C#N)N=NC(C)(C#N)CC (stereo not drawn)
inactive: all assays above

O=C(O)C(Br)(Br)Br
inactive: all assays above

OP(O)c1ccccc1
inactive: all assays above

CNC(=O)Oc1cc(C)c(N(C)C)c(C)c1
inactive: all assays above

CCC(CC)(CNC(=O)CCCO)c1cccc(OC)c1
not listed: [9]
inactive: all other assays above

CN1C(=O)COc2c(C(=O)NC3CN4CCC3CC4)cc(Cl)cc21 (stereo not drawn)
inactive: all assays above

CN(C)C(=O)Oc1cc(OC(=O)N(C)C)cc(C(O)CNC(C)(C)C)c1 (stereo not drawn)
not listed: [9]
inactive: all other assays above

OCC(Cl)CCl (stereo not drawn)
not listed: [9]
inactive: all other assays above

C1CN2CCC1CC2
inactive: all assays above

CC[C@@H](CO)NC(=O)[C@@H]1C=C2c3cccc4c3c(cn4C)C[C@H]2N(C)C1
inactive: all assays above

CCC1(c2ccccc2)C(=O)N(COC)C(=O)N(COC)C1=O
not listed: [9]
inactive: all other assays above

CCN[C@@H](C)Cc1cccc(C(F)(F)F)c1
inactive: all assays above

C=CCN1CC[C@]23CCCC[C@H]2[C@H]1Cc1ccc(O)cc13
not listed: [9]
inactive: all other assays above

CCOC(=O)C(SP(=S)(OC)OC)c1ccccc1 (stereo not drawn)
not listed: [9]
inactive: all other assays above

Cc1ccc2cc(C)ccc2c1
inactive: all assays above

CCN(CCO)CCn1c(Cc2ccccc2)nc2c1c(=O)n(C)c(=O)n2C
not listed: [9]
inactive: all other assays above

O=C(O)C(F)(F)C(F)(F)C(F)(F)C(F)(F)C(F)(F)C(F)(F)F
inactive: all assays above

ClCOCCl
inactive: all assays above

CC1N=C(N)OC1c1ccccc1 (stereo not drawn)
not listed: [8] | [10]
inactive: all other assays above

NNCc1ccccc1
not listed: [6] | [8] | [10]
inactive: all other assays above

CCCCCCCC(=O)Cl
not listed: [8]
inactive: all other assays above

C/C(=N\NC(=O)Nc1cc(F)cc(F)c1)c1ncccc1C(=O)O
not listed: [7]
inactive: all other assays above

S=C=S
not listed: [7]
inactive: all other assays above

CCOC(=O)COc1ccc(Cl)cc1Cl
not listed: [8]
inactive: all other assays above

[P]#[In]
not listed: [7]
inactive: all other assays above
